# Compounds with a hit are over-represented: about 4.4% of the library has one in this group of screens.
# PfHsp90 yeast 2 – inhibits growth of yeast expressing Plasmodium falciparum Hsp90. S. cerevisiae expressing PfHsp90, BacTiter-Glo ATP, 48 h; yeast lacking PDR1 and PDR3 efflux regulators. inhibition, % at 9.4 µM. 0.32% of 310,000 active;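 active = every replicate shows inhibition above about 80%, whatever the replicate mean, limit read from the data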;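 note: 0% = DMSO neutral controls and 100% = 20 µM radicicol positive controls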
# tim10-1 inh – tim10-1 yeast growth inhibition | AID 463190 | 2.2% of 330,000 active | inhibition, % at 20 µM | S. cerevisiae tim10-1 ts strain growth, BacTiter-Glo, 24 h;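 active = inhibition of at least 40%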;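 note: mutant grown at 25 °C; 0% = DMSO wells with yeast and 100% = wells holding no yeast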
# tim23-1 inh – tim23-1 yeast growth inhibition; S. cerevisiae tim23-1 growth, BacTiter-Glo luminescence, 24 h; 1.3% of 330,000 active; inhibition, % at 20 µM;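 active = growth inhibition of the mutant yeast at or above 50%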;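 note: temperature-sensitive mutant grown at 25 °C; plate controls were DMSO-treated mutant yeast for no effect and medium wells lacking yeast for full effect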
# SUMO Mot1 rescue – blocks SUMOylation pathway, rescuing yeast Mot1-301 growth. S. cerevisiae Mot1-301 growth rescue, ATP luminescence, 38.5C; percent above DMSO median, 100 means doubled. growth rescue, % at 18.8 µM. 1% of 320,000 active. AID 2716;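 active = every valid replicate shows activation above 250% relative to neutral control wells; inactive = the rest, any valid replicate at or below 250%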;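 note: OY570 slx delta 5 strain wells were the positive control but not used for scaling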
# TIM10 inh – TIM10 yeast growth inhibition; S. cerevisiae TIM10 strain growth, BacTiter-Glo luminescence, 24 h; AID 463195; 1.4% of 330,000 active; inhibition, % at 10 µM;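 active = inhibition of 40% or more at the single tested concentration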;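 note: wild-type TIM10 isogenic control strain grown at permissive 25 °C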
# Mot1 SUMO dose – inhibits SUMO pathway, affecting Mot1-301 yeast growth | shares compounds with SUMO Mot1 rescue | S. cerevisiae Mot1-301 galactose growth, ATP luminescence, 24 h; -100 = growth of slx-deleted rescue strain | growth activity, percent, % at 42 µM | 2,300 tested, under 10 active;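 active = Signal drops as the depositor expects, and the fitted half-maximal dose is no more than ten times the top valid tested dose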;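 note: more negative values mean stronger growth rescue toward the control strain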
# tim10-1 conf – tim10-1 yeast growth inhibition, confirmed; AID 463213; S. cerevisiae tim10-1 ts strain growth, BacTiter-Glo, 24 h; shares compounds with tim10-1 inh; inhibition, % at 20 µM; 56% of 7,400 active;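 active = inhibition of yeast growth at or above a set limit in either of two repeat tests at 20 µM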;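 note: tim10-1 mutant grown at permissive 25 °C to find synthetic lethal compounds; 0% = DMSO yeast wells and 100% = medium wells without yeast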
# The depositor's hits bear a star; . = not tested or not shown; + = active, no number; ! = a repeat was not active.
SMILES,PfHsp90 yeast 2,tim10-1 inh,tim23-1 inh,SUMO Mot1 rescue,TIM10 inh,Mot1 SUMO dose,others
Cc1cc(NC(=O)CCl)on1,-31.0,7.7,8.6,4.5,9.3,.,
CCN(CC)c1ccc(N=Cc2c(O)n(Cc3ccccc3)c(=O)[nH]c2=O)cc1,-0.4,11.9,-0.8,385.1*!,-9.0,-0.2,
Cc1nn(Cc2ccccc2)c(C)c1C(=O)OCC(=O)Nc1cc(S(C)(=O)=O)ccc1Cl,2.3,-27.2,-12.5,3.5,-6.8,.,
CC1CN(c2ccccn2)C(C)CN1C(=O)C(O)(c1ccccc1)c1ccccc1 (stereo not drawn),1.5,.,.,.,.,.,
Clc1cnc(Oc2ccc(Oc3ncc(Cl)cc3Cl)cc2)c(Cl)c1,-2.0,-6.2,5.8,622.8*,3.7,0.1,
CC(C)Oc1ccc(C2(C#N)CC[N+](C)(C)CC2)cc1,18.3,-20.9,4.9,670.3*,2.8,0.6,
C=C(C)CSc1nnc([C@@H](N)Cc2c[nH]c3ccccc23)o1,20.5,41.8*,33.3,8.1,25.8,.,tim10-1 conf=56.0*
CC1CN(C(=O)CCC(=O)N2CCC3(CC2)OCCO3)c2cc(Cl)ccc2O1 (stereo not drawn),-1.3,8.0,-4.4,0.3,9.4,.,
CN1C(=O)C(=Cc2ccc(N3CCCCC3)o2)C(=O)N(C)C1=S,-1.5,19.7,18.4,848.0*,-0.4,0.1,
CC(C)OCCCNC(=O)c1c(N)n(CC2CCCO2)c2nc3ccccc3nc12 (stereo not drawn),2.4,29.4,30.0,12.4,17.7,.,
CCOC(=O)c1c(C)n(Cc2ccccc2)c2ccc(OCC(O)CNC(C)(C)C)cc12 (stereo not drawn),-8.6,23.0,8.7,-7.4,1.4,.,
CCOC(=O)c1c(-n2c(C)cc(C=C3C(=O)NC(=S)NC3=O)c2C)sc2c1CCCC2,108.6*,30.0,43.6,5.7,28.6,.,
CCn1c(O)c(/C(C)=N/N2CCCCC2c2cccnc2)c(=O)[nH]c1=S (stereo not drawn),-69.6,47.5*,23.5,7.4,25.6,.,tim10-1 conf=21.3
Cc1ccccc1NC1=NCCCS1,14.5,-2.9,-1.8,469.1*,-2.5,0.0,
Clc1ccc2sc(C3CCNCC3)nc2c1,-10.9,-10.0,13.6,12.9,5.0,.,
CCN(CC)c1ccc(C=C2C(=O)N(C)C(=S)N(C)C2=O)o1,3.7,38.2,15.2,-17.8,18.3,.,
O=C1NC(=O)[C@]2(Cc3ccccc3N3CCN(c4ccccc4)CC32)C(=O)N1c1ccccc1 (stereo partly drawn),-0.7,5.8,23.0,16.0,20.0,.,
COC(=O)C1=C(c2ccc(OC)c(OC)c2)C[C@@H]2CC[C@H]1N2C(=O)NCC1CC1,14.4,2.1,8.8,16.5,0.9,.,
N=c1c[n+](C2CCCCC2)[n-]o1,-4.5,-13.1,-10.1,483.9*,-18.7,0.6,
CN1C(=O)NC(=O)[C@]2(Cc3ccccc3N3CCN(c4ccccc4)CC32)C1=O (stereo partly drawn),-6.6,27.7,17.2,663.1*,-6.9,0.8,
CCN(CC)c1ccc(N=Cc2c(O)n(-c3ccccc3C)c(=O)[nH]c2=O)cc1,-14.1,10.3,-3.6,-14.6,-1.9,.,
CCCNC(=O)c1c(N)n(CC2CCCO2)c2nc3ccccc3nc12 (stereo not drawn),.,44.5*,30.7,13.3,26.0,.,tim10-1 conf=13.8
[N-]=[N+]=NCCN1CCC(O)CCC1=O (stereo not drawn),-3.2,3.7,-12.2,+,-8.7,0.4,
CC12C=CC(=O)C=C1CC(O)C1C2CCC2(C)C1CCC2(C)O (stereo not drawn),-11.5,.,.,.,.,.,
CCOP(=O)(Cc1cc(C(=O)CC)c(C)o1)OCC,.,11.5,22.8,657.5*,-2.3,0.2,
SMILES,PfHsp90 yeast 2,tim10-1 inh,tim23-1 inh,SUMO Mot1 rescue,TIM10 inh,Mot1 SUMO dose,others
CC(C)COC(=O)c1ccccc1C(=O)OCC(C)C,-16.5,7.6,10.2,-12.6,-6.0,.,
COCC(=O)N1Cc2ccccc2-n2nncc2C1,-6.8,.,.,.,.,.,
Cn1c(O)c(C(c2ccccn2)c2c(O)n(C)c(=S)n(C)c2=O)c(=O)n(C)c1=S,-18.0,9.5,9.3,476.6*,-18.2,0.5,
CN1C2CCC1CC(OC(=O)c1ccc([N+](=O)[O-])cc1)C2 (stereo not drawn),11.2,3.6,11.6,473.6*,-0.7,0.1,
CCOP(=O)(Cc1ccc(C(=O)CC)o1)OCC,-3.5,5.3,-11.4,-7.4,0.7,.,
Cc1[nH]nc2ccc(-c3cncc(OC[C@@H](N)Cc4c[nH]c5ccccc45)c3)cc12,-6.8,.,.,.,.,.,
C[CH2][Hg][S]c1ccccc1C(=O)O,108.6*,-23.5,34.7,355.3*,30.8,.,
O=Cc1cn(Cc2c(F)cccc2Cl)c2ccccc12,-16.6,4.0,34.5,6.6,2.0,.,
Cc1cccnc1-n1c(CN2C(=O)c3ccccc3C2=O)nc2ccccc2c1=O,7.1,50.6*,32.2,-28.6,19.6,.,tim10-1 conf=30.4*
CCC12CN3CCN(CC(C3)/C1=N/NC(=O)c1ccncc1)C2,-57.3,-12.3,3.8,506.7*,-16.3,0.7,
c1ccc2c(N3CCNCC3)nsc2c1,.,13.7,9.9,21.2,-2.6,.,
CCC(C)n1c(O)c(C(c2ccccn2)c2c(O)n(C(C)CC)c(=S)[nH]c2=O)c(=O)[nH]c1=S (stereo not drawn),-16.0,15.9,25.1,-0.5,11.5,.,
Fc1ccc2c(c1)nnn2C1CCN(Cc2nnnn2C2CCCCC2)CC1,67.7,15.6,16.7,732.6*,6.3,-0.1,
O=C1CC(N2CC=C(c3ccc(F)cc3)CC2)C(=O)N1c1ccc(F)cc1 (stereo not drawn),-10.2,42.8*,39.9,444.5,20.1,.,tim10-1 conf=25.6
O=Cc1cn(Cc2ccccc2F)c2ccccc12,0.3,7.4,-3.7,+,9.1,0.2,
CCN(CC)CCC(=O)O[C@H]1CC[C@]2(C)C3CC[C@@]4(C)C(CC[C@]4(C)O)C3CC[C@H]2C1 (stereo partly drawn),4.9,7.1,6.7,9.0,3.6,.,
Cn1c(O)c(C(=Nc2ccc(F)cc2)c2ccccc2Cl)c(=O)n(C)c1=O,106.2*,-11.8,21.5,21.0,-4.0,.,
O=c1c([N+](=O)[O-])cn(O)cc1[N+](=O)[O-],29.0,.,.,.,.,.,
COC(=O)C1=C(c2ccc(-c3ccccc3)c(F)c2)C[C@@H]2CC[C@H]1N2C(=O)NCCc1ccccc1,-6.5,24.4,21.2,-8.6,4.8,.,
CC[C@H](C)/C=C(C)/C=C/C1=CC2=C(Cl)C(=O)[C@](C)(OC(C)=O)C(=O)C2=CO1,105.1*,17.9,34.3,.,20.9,.,
COc1ccc2nc(NC(=O)CCc3nc(C4=CCN(C)CC4)no3)sc2c1,-7.4,43.0*,11.6,1.5,-0.8,.,tim10-1 conf=12.8
CCCCn1c(N)c(C(=O)NCc2cccs2)c2nc3ccccc3nc21,24.6,41.0*,36.0,-7.7,25.0,.,tim10-1 conf=24.1
